The nature of test [1]: antimalarial activity against Dd2 strain (AID 2302;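 active = growth inhibition above 50% at the single 2 µM test dose, taken to imply half-maximal potency below 2 µM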;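 note: 0% = DMSO untreated growth and 100% = chloroquine plus artemisinin killed control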). The settings on record: P. falciparum Dd2 in RBCs, LDH growth readout, 72 h; at 2 µM; stronger effect = higher value.
Test [2] is described as follows: human hepatoma cell viability loss – ATP luminescence, cytotoxicity control for P. falciparum antimalarial project, primary screen (AID 2303;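 active = inhibition above 50%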;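 note: 0% = DMSO wells and 100% = digitonin-killed cells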). The settings on record: HepG2 viability, 24-48 h, at 10 µM, stronger effect = higher value.
Test [3] concerns the target L-lactate dehydrogenase (Plasmodium falciparum (isolate CDC / Honduras)) (UniProt Q27743). The test is described as follows: PfLDH activity inhibition – cell lysate, 3D7 strain, counter-screen for P. falciparum growth inhibition project (AID 2304).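 Note: 0% = vehicle and 100% = reference inhibitor.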 The settings on record: P. falciparum 3D7 crude extract, LDH APAD/NBT absorbance; at 2 µM; stronger effect = higher value.
A short description of test [4]: inhibition of 3D7 malaria parasite growth – strain 3D7 (AID 2306).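 Note: 0% = DMSO wells and 100% = chloroquine plus artemisinin control wells.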 The settings on record: P. falciparum 3D7 erythrocytic growth, LDH absorbance, 72 h; at 2 µM; stronger effect = higher value.
Test [5] has as its target Calcium-dependent protein kinase 1 (Plasmodium falciparum (isolate 3D7)) (UniProt P62344). The test is described as follows: PfCDPK1 kinase inhibitors, biochemical, TCAMS library (AID 1159585; cut-off not given, nearly all actives have IC50 up to about 0.98 µM;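 note: inhibitors leave more ATP so luminescence rises with inhibition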). The settings on record: recombinant PfCDPK1, Kinase-Glo ATP depletion luminescence. On the technique in general: Kinase-Glo measures the ATP left after a reaction by luminescence.
For test [6], the target named is Plasmodium falciparum protein kinase 6 (PK6, PF3D7_1337100) (UniProt Q8IDW1). The test can be described thus: PfPK6 kinase inhibitors, biochemical, TCAMS library (AID 1159586). The settings on record: recombinant PfPK6, Kinase-Glo ATP depletion luminescence.
Test [7] deals with Protein kinase 7 (PK7), Plasmodium falciparum 3D7 (PF3D7_0213400) (UniProt Q7YTF7). The test can be described thus: inhibition of Plasmodium PK7 catalytic activity – biochemical, TCAMS antimalarial set, Kinase-Glo luminescence (AID 1159587). To be noted: recombinant PfPK7, Kinase-Glo ATP depletion luminescence.
The target of test [8] is Calcium-dependent protein kinase 4 (Plasmodium falciparum (isolate 3D7)) (UniProt Q8IBS5). The test can be described thus: PfCDPK4 kinase inhibitors, biochemical, TCAMS library (AID 1159588; cut-off not given, nearly all actives have IC50 up to about 0.91 µM). To be noted: recombinant PfCDPK4, Kinase-Glo ATP depletion luminescence.

Molecules are shown by their SMILES. Unmarked numbers belong to inactive results. For some of these results: Results with a measured potency or affinity are listed apart. Activity calls are given as the source filed them. Unless noted, the rule behind the calls is not given here.

For 20 compounds, growth inhibition, inhibition and outcome results are on record in PubChem BioAssay.

Calcium-dependent protein kinase 1 (Plasmodium falciparum (isolate 3D7)), sequence (P62344 whole entry, looked up): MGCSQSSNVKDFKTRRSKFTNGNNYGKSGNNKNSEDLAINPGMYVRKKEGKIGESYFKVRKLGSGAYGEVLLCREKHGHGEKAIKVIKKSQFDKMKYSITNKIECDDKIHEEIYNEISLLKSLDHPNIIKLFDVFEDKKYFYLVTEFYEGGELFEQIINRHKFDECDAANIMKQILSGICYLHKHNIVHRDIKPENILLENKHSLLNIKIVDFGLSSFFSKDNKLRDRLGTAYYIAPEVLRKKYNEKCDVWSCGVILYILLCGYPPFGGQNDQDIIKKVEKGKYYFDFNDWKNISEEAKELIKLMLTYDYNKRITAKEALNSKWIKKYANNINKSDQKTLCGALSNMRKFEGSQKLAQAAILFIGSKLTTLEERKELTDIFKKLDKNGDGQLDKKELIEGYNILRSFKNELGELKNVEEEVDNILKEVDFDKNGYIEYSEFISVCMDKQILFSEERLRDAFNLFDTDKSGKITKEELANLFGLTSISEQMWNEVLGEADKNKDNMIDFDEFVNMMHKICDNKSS
Calcium-dependent protein kinase 4 (Plasmodium falciparum (isolate 3D7)), sequence (Q8IBS5 whole entry, looked up): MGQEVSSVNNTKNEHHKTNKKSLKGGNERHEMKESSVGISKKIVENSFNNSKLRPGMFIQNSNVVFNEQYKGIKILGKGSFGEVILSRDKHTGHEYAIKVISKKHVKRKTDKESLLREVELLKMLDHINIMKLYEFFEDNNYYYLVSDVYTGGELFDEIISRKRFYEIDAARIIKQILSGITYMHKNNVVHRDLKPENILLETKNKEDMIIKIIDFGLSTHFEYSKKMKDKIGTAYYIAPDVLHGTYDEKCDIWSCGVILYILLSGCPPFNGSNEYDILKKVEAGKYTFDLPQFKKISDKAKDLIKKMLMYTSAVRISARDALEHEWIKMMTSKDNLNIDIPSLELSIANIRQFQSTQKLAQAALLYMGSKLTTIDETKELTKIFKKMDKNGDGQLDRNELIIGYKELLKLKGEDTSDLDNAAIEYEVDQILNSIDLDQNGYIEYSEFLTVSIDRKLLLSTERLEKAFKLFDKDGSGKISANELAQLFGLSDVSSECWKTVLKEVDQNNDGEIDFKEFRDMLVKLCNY
L-lactate dehydrogenase (Plasmodium falciparum (isolate CDC / Honduras)), sequence (Q27743 whole entry, looked up): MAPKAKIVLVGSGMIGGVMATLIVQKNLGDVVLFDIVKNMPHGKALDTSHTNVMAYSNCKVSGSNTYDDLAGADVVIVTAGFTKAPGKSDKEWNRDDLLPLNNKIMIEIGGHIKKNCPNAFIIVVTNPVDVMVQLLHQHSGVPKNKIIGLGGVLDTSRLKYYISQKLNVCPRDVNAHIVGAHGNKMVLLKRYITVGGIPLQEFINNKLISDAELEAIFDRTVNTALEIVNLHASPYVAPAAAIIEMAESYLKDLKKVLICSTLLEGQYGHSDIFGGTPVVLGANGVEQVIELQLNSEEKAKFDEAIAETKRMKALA
Plasmodium falciparum protein kinase 6 (PK6, PF3D7_1337100), sequence (Q8IDW1 1-305): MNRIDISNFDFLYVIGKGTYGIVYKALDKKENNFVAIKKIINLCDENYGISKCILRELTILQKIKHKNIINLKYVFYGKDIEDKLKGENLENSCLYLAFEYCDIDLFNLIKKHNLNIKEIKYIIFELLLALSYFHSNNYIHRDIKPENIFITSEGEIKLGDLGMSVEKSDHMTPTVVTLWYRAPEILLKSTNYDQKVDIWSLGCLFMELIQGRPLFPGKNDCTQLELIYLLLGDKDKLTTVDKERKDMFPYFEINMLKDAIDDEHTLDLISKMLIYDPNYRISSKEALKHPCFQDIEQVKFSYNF
Protein kinase 7 (PK7), Plasmodium falciparum 3D7 (PF3D7_0213400), sequence (Q7YTF7 1-343): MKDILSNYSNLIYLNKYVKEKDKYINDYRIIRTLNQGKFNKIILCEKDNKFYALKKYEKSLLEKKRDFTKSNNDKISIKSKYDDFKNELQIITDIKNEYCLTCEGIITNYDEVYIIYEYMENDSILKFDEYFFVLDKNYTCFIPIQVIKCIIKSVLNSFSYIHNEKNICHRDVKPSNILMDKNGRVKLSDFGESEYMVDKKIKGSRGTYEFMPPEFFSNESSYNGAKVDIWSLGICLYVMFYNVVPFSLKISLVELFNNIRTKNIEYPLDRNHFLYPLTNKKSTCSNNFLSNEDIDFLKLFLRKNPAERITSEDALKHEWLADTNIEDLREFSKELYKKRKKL

By inhibition is commonly meant the change of the read-out against control, counted positive when it falls. Consider `O=C(Nc1ccc(C(=O)OC[C@@H]2CCCN3CCCC[C@H]23)cc1)c1ccc([N+](=O)[O-])cc1`, for which the results for the growth inhibition in test [1] and in test [4] were 25% and 95% (active), respectively. Besides, the inhibition is 5% in test [2] and 2% in test [3]. Further, the outcome in test [5], in test [6], in test [7] and in test [8] was inactive.

Regarding `O=C(Nc1ccc(-c2ccccc2)cc1)Nc1cccc(Cn2nc(Cl)c(N3CCNCC3)cc2=O)c1`, the results for the growth inhibition in test [1] and in test [4] were 79% (active) and 102% (active), respectively. Also, the inhibition in test [2] is 15%; in test [3], -2%. The outcome in test [5], in test [6], in test [7] and in test [8] was inactive.

With `C=CCn1c(Cc2ccccc2)nnc1Sc1ccc(C#N)c([N+](=O)[O-])c1`, the growth inhibition is 43% in test [1] and 86% (active) in test [4]. The inhibition in test [2] was 7%; in test [3], 2%. Moreover, the outcome in test [5], in test [6], in test [7] and in test [8] was inactive.

Consider `Cc1cc(CNC(c2ccccc2)C2CCC2)cc(C)c1O` (stereo not given), for which the growth inhibition in test [1] is 48%; in test [4], 94% (active). Moreover, the values for the inhibition in test [2] and in test [3] were 78% (active) and -2%, respectively. Moreover, the result in test [5], in test [6], in test [7] and in test [8] was inactive.

Turning to `CCCc1ccc(S(=O)(=O)NC2CCN(c3ccnc(Nc4ccc(F)cc4)n3)C2)cc1` (stereo not given), the growth inhibition in test [1] is 56% (active); in test [4], 95% (active). In addition, the inhibition in test [2] is 40%; in test [3], -6%. Moreover, the result in test [5], in test [6], in test [7] and in test [8] was inactive.

Consider `NS(=O)(=O)c1ccc(CNc2ccc3ncc(-c4ccc(Cl)cc4)n3n2)cc1`, for which the values for the growth inhibition in test [1] and in test [4] were 99% (active) and 96% (active), respectively. Also, the inhibition was 26% in test [2] and -4% in test [3]. Besides, the result in test [5], in test [6], in test [7] and in test [8] was inactive.

Consider `CSc1cccc(Nc2nc3ccc(S(=O)(=O)NC(C)C(C)C)cc3n2[C@H](C)C(C)(C)C)c1` (stereo not given in full), for which the growth inhibition was 98% (active) in test [1] and 97% (active) in test [4]. Besides, the inhibition in test [2] was -10%; in test [3], 0%. Further, the result in test [5], in test [6], in test [7] and in test [8] was inactive.

As to `O=C(NC1CCN(Cc2ccccc2)CC1)c1cccc(-c2nc3ccc(Cl)cc3[nH]2)c1`, the growth inhibition in test [1] is -1%; in test [4], 98% (active). For the same compound, the inhibition in test [2] was 6%; in test [3], -3%. Also, the outcome in test [5], in test [6], in test [7] and in test [8] was inactive.

On to `Cc1nn(C2CCS(=O)(=O)C2)c(C)c1C1Nc2ccccc2C(=O)N1Cc1ccc2c(c1)OCO2` (stereo not given), for which the growth inhibition was 93% (active) in test [1] and 98% (active) in test [4]. Further, the inhibition in test [2] was 7%; in test [3], 2%. In addition, the result in test [5], in test [6], in test [7] and in test [8] was inactive.

For `COc1ccc(CNCc2ccsc2)cc1-c1ccc(S(=O)(=O)NCCN2CCCC2)s1`, the growth inhibition is 34% in test [1] and 101% (active) in test [4]. For the same compound, the inhibition is 39% in test [2] and -7% in test [3]. The result in test [5], in test [6], in test [7] and in test [8] was inactive.

Take `CC(Cc1ccc(NC(=O)c2ccc(CC(C)NCc3ccc(Cl)cc3)cc2)cc1)NCCc1cccc(Cl)c1` (stereo not given): the growth inhibition in test [1] was 75% (active); in test [4], 101% (active). In addition, the inhibition was 95% (active) in test [2] and -5% in test [3]. Also, the result in test [5], in test [6], in test [7] and in test [8] was inactive.

For `COC(=O)[C@@H](NC(=O)[C@H](Cc1ccc(OC)c(OC)c1)Nc1ccc(C#N)c2ccccc12)c1ccc(O)cc1`, the growth inhibition is 100% (active) in test [1] and 101% (active) in test [4]. For the same compound, the values for the inhibition in test [2] and in test [3] were 6% and 5%, respectively. For the same compound, the result in test [5], in test [6], in test [7] and in test [8] was inactive.

`O=C(NCc1ccccc1)NC1CCN(c2ccnc3cc(Cl)ccc23)C1` (stereo not given): the values for the growth inhibition in test [1] and in test [4] were 99% (active) and 94% (active), respectively. The values for the inhibition in test [2] and in test [3] were 13% and -2%, respectively. The result in test [5], in test [6], in test [7] and in test [8] was inactive.

Turning to `CCC(CC)(Cc1ccccc1)NC(=O)[C@H](Cc1ccc(OC)c(OC)c1)Nc1ccc(C#N)c2ccccc12`, the growth inhibition in test [1] was 69% (active); in test [4] it was 90% (active). The inhibition in test [2] was 16%; in test [3] it was 0%. In addition, the result in test [5], in test [6], in test [7] and in test [8] was inactive.

Turning to `CN1CCN(c2cccc(-c3nnc(-c4ccc(OCC(=O)NCc5cccc(C(F)(F)F)c5)c([N+](=O)[O-])c4)o3)c2)CC1`, the growth inhibition in test [1] is 72% (active); in test [4], 90% (active). Further, the inhibition in test [2] is 25%; in test [3] it was 2%. The outcome in test [5], in test [6], in test [7] and in test [8] was inactive.

As for `CN(C(=O)Nc1ccc(C(F)(F)F)cc1)C1CCN(CCCCCNC(=O)/C=C/c2ccc(Cl)c(Cl)c2)CC1`, the results for the growth inhibition in test [1] and in test [4] were 38% and 101% (active), respectively. The inhibition is 57% (active) in test [2] and -3% in test [3]. Further, the outcome in test [5], in test [6], in test [7] and in test [8] was inactive.

In the case of `Cc1ccccc1CNc1ccc2nc(N)nc(N)c2c1`, the results for the growth inhibition in test [1] and in test [4] were 90% (active) and 101% (active), respectively. Further, the inhibition is 59% (active) in test [2] and -3% in test [3]. The result in test [5], in test [6], in test [7] and in test [8] was inactive.

As to `Nc1nc(N)c2c(ccc3c2ccn3Cc2ccc(Cl)cc2)n1`, the growth inhibition in test [1] is 99% (active); in test [4], 100% (active). In addition, the inhibition is 100% (active) in test [2] and 0% in test [3]. Further, the outcome in test [5], in test [6], in test [7] and in test [8] was inactive.

Consider `COc1ccc(-c2ccc(NC(=O)c3cccc(C#N)c3)cc2)cc1CN1CCC(O)CC1`, for which the growth inhibition was 84% (active) in test [1] and 101% (active) in test [4]. The inhibition is 21% in test [2] and 7% in test [3]. Further, the outcome in test [5], in test [6], in test [7] and in test [8] was inactive.

Take `O=C(NCCCCN1CCC(c2c[nH]c3ccccc23)CC1)c1sc(-c2ccc(C(F)(F)F)cc2)nc1CO`: the growth inhibition was 3% in test [1] and 94% (active) in test [4]. Also, the values for the inhibition in test [2] and in test [3] were 34% and 0%, respectively. Besides, the outcome in test [5], in test [6], in test [7] and in test [8] was inactive.
